{"source": "PubChem BioAssay (NCATS)", "note": "Records with an inconclusive call do not appear. A number with no mark means an inactive call. The source made the active and inactive calls. The call rests on the fitted dose curve; in most records, active means well fitted cell-killing curve with a large enough effect; inconclusive means small, poorly fitted or top-dose-only effect; inactive means no such curve, though single readings can be large or run the other way. On the % scale 0 is the no-effect control and ±100 the full control effect; potency means the concentration at half of the fitted maximal effect.", "data": [{"assay": "qHTS of pediatric cancer cell lines to identify multiple opportunities for drug repurposing: Primary screen for MG 63 (6-TG R) cells (AID 1347105); further: nearly all actives have a fitted effect of over 50% in size", "conditions": "MG 63 (6-TG R) viability, CellTiter-Glo, 48 h; series mostly up to 46 µM; activity change, negative = cytotoxic: at the top concentration", "from_the_text": "Drug repurposing or repositioning has been offered as a strategy for drug development in oncology programs. This approach has special potential for childhood cancers and other rare or orphan diseases, where the expected return on new drug development has been a disincentive to pharmaceuticals. […] In this project we exploit the poly-pharmacology of drugs to discover new indications via phenotypic screening of a panel of 19 well-characterized cell lines derived from solid tumors seen in children and adolescents. The goal is to identify approved drugs with previously unrecognized anticancer properties that has the potential to reveal new mechanisms and biological processes involved in carcinogenesis or drug resistance. We employed a titration-based paradigm (quantitative high-throughput screening or qHTS), where all compounds were tested at multiple concentrations for their effect on cell viability. Concentration-response curves (CRCs) were derived directly from the primary screen, and both potency and efficacy values were used to identify compounds with robust bioactivity profiles. We screened the NIH Chemical Genomics Center (NCGC) Pharmaceutical Collection (NPC) and Mechanism Interrogation Plate (MIPE) small molecule collections of approved and investigational compounds against these cell lines; and measured metabolically active cells after 48 hours of compound treatment as a proxy for cell viability. […] Assay Submitter: Nathalia J. Martinez, National Center for Advancing Translational Sciences, National Institutes of Health, Rockville, MD, USA; email: natalia.martinez@nih.gov Shen, M et al. Quantitative high-throughput phenotypic screening of pediatric cancer cell lines identifies multiple opportunities for drug repurposing. Oncotarget 2017 Dec 19;9(4):4758-4772. PMID 29435139.\nThe cells were obtained from University of North Carolina (UNC), Pediatric Preclinical Testing Program (PPT), and Coriell Institute (CI). qHTS cell viability assay: Cells were assayed in growth media at a density of 500-1,000 cells/well. Five microliters of cells were dispensed into 1,536-well, white, solid-bottom, TC-treated plates (Greiner Bio One) using a multidrop dispenser and incubated at 37 degrees C, 5% CO2, under a humidified atmosphere for 5 hours. Twenty-three nanoliters of compounds and controls (neutral control DMSO or positive control bortezomib at final concentration of 2.3 µM) were subsequently transferred by Kalypsys pintool. For primary screens, the MIPE collection was tested at 11-point dilutions (final concentrations range from 0.78 nM to 46 µM) and the NPC collection at 8-point dilutions (final concentrations range from 0.59 nM to 46 µM). Compounds tested in follow-up screens were assayed at 11-point dilutions. Cells were incubated for 48 hours, followed by addition of 3 µL of CellTiter-Glo (Promega). After a 15 min incubation at room temperature, samples were analyzed for luminescence intensity using a ViewLux High-throughput CCD imager equipped with clear filters.", "values": [{"smiles": "C=C(C)C(=O)OCC(O)CO", "note": "(stereo not given)", "activity change, negative = cytotoxic": "-6.88%"}, {"smiles": "COC(=O)C1=C(C)NC(C)=C(C(=O)OCCc2ccc(N3CCN(C(c4ccccc4)c4ccccc4)CC3)cc2)C1c1cccc([N+](=O)[O-])c1", "note": "(stereo not given)", "activity change, negative = cytotoxic": "-6.09%"}, {"smiles": "CCOC(=O)c1cc(=O)c2c(OCC(COc3cccc4oc(C(=O)OCC)cc(=O)c34)OC(=O)[C@@H](N)CCCCN)cccc2o1", "activity change, negative = cytotoxic": "-2.85%"}, {"smiles": "O=C(COCCOCCOCC(=O)Nc1c(I)cc(I)c(C(=O)O)c1I)Nc1c(I)cc(I)c(C(=O)O)c1I", "activity change, negative = cytotoxic": "-14.8%"}, {"smiles": "CCC[C@H](N[C@@H](C)C(=O)N1[C@H](C(=O)O)C[C@@H]2CCCC[C@@H]21)C(=O)OCC", "activity change, negative = cytotoxic": "-24.9%"}, {"smiles": "c1ccc(C(O[C@H]2CCCN(CCc3ccc4c(c3)OCO4)C2)c2ccccc2)cc1", "activity change, negative = cytotoxic": "11%"}, {"smiles": "O=C(CS(=O)Cc1ccco1)NC/C=C\\COc1cc(CN2CCCCC2)ccn1", "note": "(stereo not given)", "activity change, negative = cytotoxic": "-15.8%"}, {"smiles": "C[N+]1(CC2COC(c3ccccc3)(c3ccccc3)O2)CCCCC1", "note": "(stereo not given)", "activity change, negative = cytotoxic": "-14.9% [at 16.1 µM]"}, {"smiles": "Cc1ccc(-c2ccccc2C#N)cc1", "activity change, negative = cytotoxic": "6.72%"}, {"smiles": "COC(=O)c1ccc(NC(C)=O)cc1OC", "activity change, negative = cytotoxic": "-12.5%"}, {"smiles": "CNC[C@H](O)[C@@H](O)[C@H](O)[C@H](O)CO", "activity change, negative = cytotoxic": "-21.5%"}, {"smiles": "CCCc1ncc(C(=O)O)s1", "activity change, negative = cytotoxic": "-13.4%"}, {"smiles": "C#CC(C)(CC)OC(=O)c1ccccc1C(=O)O", "note": "(stereo not given)", "activity change, negative = cytotoxic": "-3.62%"}, {"smiles": "O=[N+]([O-])c1cncn1CCN1CCOCC1", "activity change, negative = cytotoxic": "48.6%"}, {"smiles": "O=C(O)c1ccccc1S", "activity change, negative = cytotoxic": "-16.3%"}, {"smiles": "CCCC(CCC)(C(=O)OCC)C(=O)OCC", "activity change, negative = cytotoxic": "-7.06%"}, {"smiles": "Cc1onc(-c2ccccc2)c1C(=O)Cl", "activity change, negative = cytotoxic": "-20.2%"}, {"smiles": "CN1C(=O)CC(C)(c2ccccc2)C1=O", "note": "(stereo not given)", "activity change, negative = cytotoxic": "-26.6%"}, {"smiles": "Cc1nc([N+](=O)[O-])cn1-c1ccc([N+](=O)[O-])cc1", "activity change, negative = cytotoxic": "33.6%"}, {"smiles": "C[N+](C)(CCOc1ccccc1)Cc1cccs1", "activity change, negative = cytotoxic": "-29%"}, {"smiles": "O=C1CCCc2c(O)cccc21", "activity change, negative = cytotoxic": "4.01%"}, {"smiles": "COc1cc2nc(Cl)nc(N)c2cc1OC", "activity change, negative = cytotoxic": "-19%"}, {"smiles": "CCC(C(=O)OCCN1CCOC(c2ccccc2)C1C)c1ccccc1", "note": "(stereo not given)", "activity change, negative = cytotoxic": "-14.4%"}, {"smiles": "CCc1cc(S(=O)(=O)O)c2cc(C(C)C)cccc1-2", "activity change, negative = cytotoxic": "-20.5%"}, {"smiles": "CCN(CC)CC(=O)Nc1c(C)cccc1C(=O)OC", "activity change, negative = cytotoxic": "-10.5%"}, {"smiles": "CC[C@@]1(O)C(=O)OCc2c1cc1n(c2=O)Cc2c-1nc1ccccc1c2/C=N/OC(C)(C)C", "Potency": "0.0266 µM (active)"}, {"smiles": "Cc1coc2ccccc2c1=O", "activity change, negative = cytotoxic": "-12.4%"}, {"smiles": "CCCCC(=O)OCC(=O)[C@H]1[C@H](C)C[C@H]2[C@@H]3C[C@H](F)C4=CC(=O)C=C[C@]4(C)[C@@]3(F)[C@@H](O)C[C@@]21C", "activity change, negative = cytotoxic": "-3.47%"}, {"smiles": "CCC(=O)O[C@]1(C(=O)COC)[C@@H](C)C[C@H]2[C@@H]3CCC4=CC(=O)C=C[C@]4(C)C3(F)[C@@H](O)C[C@@]21C", "note": "(stereo not given in full)", "activity change, negative = cytotoxic": "-3.26%"}, {"smiles": "CC1c2ccccc2CN1NC(=O)c1ccc(Cl)c(S(N)(=O)=O)c1", "note": "(stereo not given)", "activity change, negative = cytotoxic": "-10.7%"}, {"smiles": "CC(=O)OCC(=O)[C@@]1(O)CCC2C3CCC4=CC(=O)CC[C@]4(C)C3[C@@H](O)C[C@@]21C", "note": "(stereo not given in full)", "activity change, negative = cytotoxic": "-16%"}, {"smiles": "C#Cc1ccc(-c2ccccc2F)cc1", "activity change, negative = cytotoxic": "-3.15%"}, {"smiles": "Cc1ccc(C(=O)Oc2ccc(C(O)CNC(C)(C)C)cc2OC(=O)c2ccc(C)cc2)cc1", "note": "(stereo not given)", "activity change, negative = cytotoxic": "1.71%"}, {"smiles": "Cc1ccccc1C(=O)N1CC/C(=N\\OS(=O)(=O)O)c2ccc(Cl)cc21", "activity change, negative = cytotoxic": "5.45%"}, {"smiles": "CC(C)C(=O)Nc1cccc(C2CN3CCSC3=N2)c1", "note": "(stereo not given)", "activity change, negative = cytotoxic": "3.18%"}, {"smiles": "Cc1nc2n(c(=O)c1CCN1CCC(C(=O)c3ccc(F)cc3)CC1)CCS2", "activity change, negative = cytotoxic": "-17.2%"}, {"smiles": "Cc1cc(CCCOc2c(C)cc(-c3noc(C(F)(F)F)n3)cc2C)on1", "activity change, negative = cytotoxic": "16.8%"}, {"smiles": "CCc1cccc2c(CCO)c[nH]c12", "activity change, negative = cytotoxic": "-5.21%"}, {"smiles": "Cc1cc2nc3ccc(=[N+](C)C)cc-3sc2cc1N", "Potency": "13.3 µM (active)"}, {"smiles": "CCC(C(=O)NC(=O)NC(C)=O)c1ccccc1", "note": "(stereo not given)", "activity change, negative = cytotoxic": "-10.1%"}]}]}
